MCF10A rerep – induces DNA re-replication in MCF 10a normal breast cells; MCF 10A DNA re-replication, Hoechst nuclear intensity, 48 h; Potency, µM (highest dose often 46.1 µM), hits mostly activators; 350,000 compounds, 2.9% hits; AID 624296; also: nearly all actives have a fitted effect of over 50% in size
PINK1 expr mod – modulators of PINK1 expression | PINK1 immunofluorescence, high-content cytometry, 24 h | Potency, µM (top dose mostly 76.6 µM), usual class: activators | 410,000 compounds, 0.2% hits; active = well fitted activation curve with a large enough effect; inconclusive = small, poorly fitted or top-dose-only effect; cell line not stated here; also: nearly all actives have a fitted effect of over 65% in size
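Decision-based qHTS: stable cells, 24 h exposure to five compound concentrations, CCCP as control. Fixed cells stained for PINK1 plus nuclear, mitochondrial and cell markers, cytometer read.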
IL1B secr inh – inhibitors of inflammasome signaling (IL-1 beta secretion); THP-1 LPS/ATP IL-1B secretion, AlphaLISA, 16 h; hits give low values; activity change, % at 57.5 µM; 360,000 compounds, 4.7% hits; AID 743279; in the data active = activity change below about -50%; inconclusive = mostly about -30% to -49%
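THP-1 cells pretreated 1 hr with compounds (up to 57.5 uM final), then stimulated with LPS (250 ng/mL final) plus ATP (1.25 mM final); secreted IL-1B measured by AlphaLISA after 16 hr, decreased signal indicating inhibition.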
SW480 rerep – inducers of DNA re-replication in SW480 colon cancer cells | SW480 DNA re-replication, Hoechst DNA content imaging, 48 h | Potency, µM (series often up to 46.1 µM), hits mostly activators | 340,000 compounds, 1.8% hits; also: nearly all actives have a fitted effect of over 55% in size
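Compounds, transferred as 23 nL by pin tool, were incubated with cells for 48 hr; DNA content per nucleus was then quantified by Hoechst staining and fluorescence plate imaging.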
ATXN viability – viability counter-screen for ATXN expression inhibitors. S2 cells (HEK-293 line with an ATXN2-luciferase reporter) viability, CellTiter-Fluor protease fluorescence, 24 h. AID 651635. Potency, µM (series often up to 56.7 µM), most hits filed as cytotoxic. 400,000 compounds, 0.49% hits; also: nearly all actives have a fitted effect of over 40% in size
ATXN2 expr inh – ATXN2 expression inhibition | HEK-293 ATXN2-luciferase reporter, luminescence, 24 h | Potency, µM (series often up to 57 µM), actives largely listed as inhibitors | 360,000 compounds, 0.72% hits; also: nearly all actives have a fitted effect of over 55% in size
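ATXN2-luciferase reporter cells (luciferase flanked by upstream and downstream ATXN2 gene portions) were treated 24 h at 37 °C with compounds at up to 57 uM. SteadyGlo luminescence gave expression; GF-AFC fluorescence gave viability.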
Numbers stand for hits; [ ] = remark or other dose. Most compounds without a hit are left out; they make up all but 7.1% or so of the library. Unless noted, calls follow the shape of the dose curve; as a rule, active = well fitted curve in the direction sought with a large enough effect; inconclusive = small, poorly fitted or top-dose-only effect, or another doubt; inactive = no such curve, though single readings can be large; an effect the other way counts as inactive or inconclusive.

Results for COC(=O)c1ccc(COC(=O)CNC(=O)CNC(=O)c2ccc(OC)cc2)cc1 ?
MCF10A rerep: inactive; PINK1 expr mod: inactive; IL1B secr inh: -67.3; SW480 rerep: inactive; ATXN viability: inactive; ATXN2 expr inh: inactive

What do the screens show for `COc1ccc(S(=O)(=O)N(C)C)cc1NC(=O)Cc1c[nH]c2ccccc12`?
MCF10A rerep: inactive; PINK1 expr mod: inactive; IL1B secr inh: inactive; SW480 rerep: 3.7µM; ATXN viability: inactive; ATXN2 expr inh: inactive

What do the screens show for `CCC(=O)Nc1cccc(C(=O)c2ccccc2)c1`?
MCF10A rerep: inactive; IL1B secr inh: inactive; SW480 rerep: inactive; ATXN viability: inactive; ATXN2 expr inh: inactive

Results for Cc1ccccc1C(c1c(C)n(C)n(-c2ccccc2)c1=O)c1c(C)n(C)n(-c2ccccc2)c1=O ?
PINK1 expr mod: inactive; ATXN viability: inactive; ATXN2 expr inh: inactive

Results for COc1ccc(C(=O)/C=C/c2cn(CC(O)CN3CCN(C)CC3)c3ccccc23)cc1OC (centres undefined) ?
MCF10A rerep: 10µM; PINK1 expr mod: inactive; SW480 rerep: 23µM; ATXN2 expr inh: inactive

What do the screens show for `Cc1cnc(SCc2ccccn2)nc1C1CCCN(C(=O)c2ccc3c(c2)OCO3)C1` (centres undefined)?
PINK1 expr mod: inactive; ATXN viability: inactive

Results for O=C(CSc1ncnc2sc3c(c12)CCCCC3)NCc1ccco1 ?
MCF10A rerep: 4µM; PINK1 expr mod: inactive; IL1B secr inh: inactive; SW480 rerep: inconclusive; ATXN viability: inactive; ATXN2 expr inh: inactive

Results for COc1ccc(/C=C/C(=O)NCc2cnn(C)c2C)cc1COc1ccc(Br)cc1 ?
MCF10A rerep: inconclusive; PINK1 expr mod: inactive; IL1B secr inh: inconclusive; SW480 rerep: inactive; ATXN viability: inactive; ATXN2 expr inh: inconclusive

What do the screens show for `Cc1cc2c(c(-c3ccc(Cl)cc3)c1)OC(CNC(=O)CCC(=O)N(C)C)C2` (centres undefined)?
PINK1 expr mod: inactive; ATXN viability: inactive

Results for O=C(Cn1c(=O)n(-c2ccccc2)c(=O)c2ccc(C(=O)NCc3ccc4c(c3)OCO4)cc21)Nc1ccc(Br)cc1F ?
PINK1 expr mod: inactive; ATXN viability: inactive; ATXN2 expr inh: inactive

Results for Clc1ccc(-n2nnnc2Sc2ncnc3sccc23)cc1 ?
MCF10A rerep: 10.3µM; PINK1 expr mod: inactive; IL1B secr inh: -120.5; SW480 rerep: 6.51µM; ATXN2 expr inh: inconclusive

How did O=C1NC[C@H](CCCCN2C[C@H](Cc3ccc(O)cc3)N(CC3CCCCC3)C(=O)C2=O)N(CCc2ccc(O)cc2)C1=O do in these assays?
PINK1 expr mod: inactive; IL1B secr inh: inactive; ATXN viability: inactive; ATXN2 expr inh: inactive

How did COc1ccc(-n2c(N)c(C(=O)NCc3ccco3)c3nc4ccccc4nc32)cc1OC do in these assays?
MCF10A rerep: 16µM; PINK1 expr mod: inactive; IL1B secr inh: inactive; SW480 rerep: 18µM; ATXN2 expr inh: inconclusive

How did CN[C@@H](C)C(=O)N[C@H]1CN(C(=O)CC(C)C)CC[C@H]2CC[C@@H](C(=O)NC(c3ccccc3)c3ccccc3)N2C1=O do in these assays?
ATXN2 expr inh: inactive

Results for CCN1CCCC1Cn1cnc2c([nH]c3ccc(C)cc32)c1=O (centres undefined) ?
MCF10A rerep: inactive; PINK1 expr mod: inactive; IL1B secr inh: -58; SW480 rerep: inactive; ATXN viability: inactive; ATXN2 expr inh: inactive

How did Cc1nc2c(ccc3nc(NC(=O)C(c4ccccc4)c4ccccc4)sc32)s1 do in these assays?
MCF10A rerep: 16µM; PINK1 expr mod: inactive; IL1B secr inh: inactive; SW480 rerep: inactive; ATXN viability: inactive; ATXN2 expr inh: inactive

How did C[C@@H]1CN([C@@H](C)CO)C(=O)c2cc(C#CC3CCCCC3)cnc2O[C@@H]1CN(C)S(=O)(=O)c1ccc(F)cc1 do in these assays?
PINK1 expr mod: inconclusive; IL1B secr inh: -53; ATXN viability: 20µM; ATXN2 expr inh: inconclusive

Results for c1ccc(-n2c(SCc3nc(-c4cccs4)no3)nnc2-c2ccco2)cc1 ?
MCF10A rerep: inactive; IL1B secr inh: -75; SW480 rerep: inactive; ATXN viability: inactive; ATXN2 expr inh: inactive
